Screening results as filed in PubChem BioAssay.
Nrf2 activator – activates Nrf2 signaling | AREc32 ARE-luciferase reporter (MCF7-derived line), luminescence, 24 h | 410,000 tested, 0.31% active | Potency, µM (top dose mostly 46.1 µM), actives largely listed as activators; also: nearly all actives have a fitted effect of over 65% in size
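ARE-driven firefly luciferase activity in AREc32 cells measured after a 24 hr compound exposure at 37 deg C, using Steady-Glo reagent and a 30 min room-temperature hold.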
Nrf2 block – inhibitors of Nrf2 signaling; A549 ARE-Fluc reporter, luciferase luminescence, 18-24 h; Potency, µM (series often up to 46 µM), actives largely listed as inhibitors; 360,000 tested, 2.1% active; AID 504444; also: nearly all actives have a fitted effect of over 60% in size
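A549 ARE_Fluc cells, 5000/well, 5% FBS OPTI-MEM; compounds in dose-response, 18-24 h at 37 °C/5% CO2; CellTiter-Fluor viability read (Ex 405/Em 525), then BugLite luciferase luminescence = Nrf2 activity.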
TGFb inhibitor – TGF-b pathway inhibition | HepG2 CAGA-GFP TGF-b/SMAD3 reporter, GFP fluorescence, 18 h; TGF-beta stimulated, 500 pg/mL final | Potency, µM (series often up to 46.1 µM), usual class: inhibitors | 410,000 tested, 1.2% active; also: nearly all actives have a fitted effect of over 65% in size
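Read-out: total well GFP (ex488/em500-530) summed from mean per-cell fluorescence. Cells: HEPG2 CAGA-GFP, 1% FBS DMEM, 18 h at 37 degrees C with 500 pg/mL final TGF-beta. Unstimulated wells served as the full-inhibition control; stimulated DMSO wells = 0%.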
A549 tox – A549 cytotoxicity, counter-screen for Nrf2 inhibitors. A549 ARE-Fluc cells, CellTiter-Fluor viability, 18-24 h. Potency, µM (doses to about 46 µM), usual class: inhibitors. 390,000 tested, 0.16% active
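Cytotoxicity counterscreen: CellTiter-Fluor fluorescence was measured in A549 ARE_Fluc cells after 18-24 h of compound exposure in a concentration series. The subsequent BugLite luminescent read reports ARE-luciferase activity.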
HepG2 tox – HepG2 cytotoxicity, counter-screen for TGF-b inhibitors | Potency, µM (titrated, usually from 46.1 µM), actives largely listed as cytotoxic | 410,000 tested, 0.76% active | HepG2 CAGA-GFP viability, ATP luminescence, 18 h | AID 588856
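HepG2 CAGA-GFP cells (1000/well, DMEM with 1% FBS) received compound, then TGF-beta at 500 pg/mL final, and were incubated 18 hours at 37 degrees C. Viability was read by CellTiter-Glo luminescence. Media-only wells were set as complete cell-killing and DMSO as no toxicity.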
Each line names hits and unclear results; the compound was inactive in the other large screens. Rows were chosen to be rich in hits. Some 3.6% of all compounds tested hit in one or more screens of this group. Calls follow the shape of the dose curve; as a rule, active = well fitted curve in the direction sought with a large enough effect; inconclusive = small, poorly fitted or top-dose-only effect, or another doubt; inactive = no such curve, though single readings can be large; an effect the other way counts as inactive or inconclusive.

COc1ccc(/C=C2\CCC/C(=C\C=N\N(C)C)C2=O)cc1	Nrf2 activator 14µM
O=[N+]([O-])c1cccc(S(=O)(=O)Nc2cccc(-c3ccc(N4CCOCC4)nn3)c2)c1	none
Cc1ccc2nsnc2c1NC(=O)c1ccc2c(c1)OCCO2	none
Cc1cc(=O)oc(C)c1C(=O)Nc1cccc2ccccc12	none
CN1CCN(C2Cc3ccccc3Sc3cc(C(F)(F)F)ccc32)CC1 (configuration not stated)	TGFb inhibitor inconclusive, HepG2 tox 20µM
COc1ccc(C(=O)N2CCC(C(=O)c3ccc(F)cc3)CC2)cc1	none
COC(=O)C1=C(N)Oc2cc(C)n(CCCn3ccnc3)c(=O)c2C1c1ccc(Cl)cc1 (configuration not stated)	none
Cc1noc(C)c1COC(=O)c1ccccc1NC(=O)Cc1ccccc1	Nrf2 block 15µM (no result: A549 tox)
COc1ccc(CC(=O)Nc2cc(Cl)ccc2N2CCCC2)cc1	none
CCc1ccc(CN(Cc2cn[nH]c2-c2ccc(OC)cc2)C(=O)Nc2ccc(C)c(F)c2)cc1	TGFb inhibitor 10µM
COc1ccc(C2=Nn3c(nnc3-c3ccccc3Cl)SC2)cc1OC1CCCC1	Nrf2 block 16µM, TGFb inhibitor inconclusive
O=C(Nc1ccc(OCc2ccccc2)cc1)c1cccnc1	none
CC1CCCCC1NC(=O)NC(=O)COC(=O)c1cncc(Br)c1 (configuration not stated)	none
COC(=O)[C@]1(Cc2ccccc2)N[C@H](CN(C)C(=O)Nc2ccc(Cl)cc2)[C@@H]2C(=O)N(C)C(=O)[C@@H]21	none
O=C(NCc1ccccc1)c1nc(-c2ccc(Cl)cc2)n2c1CCCCC2	TGFb inhibitor 11µM
CC(=O)Nc1ccc(C(C)=NNC(=O)C2CCCC2)cc1	none (no result: Nrf2 block, A549 tox)
Cc1cccc(C)c1NC(=O)c1ccc([N+](=O)[O-])s1	TGFb inhibitor inconclusive
CC(=O)Nc1ccc(NC(=O)C2CCC(N3C(=O)C4C5C=CC(C6CC56)C4C3=O)CC2)cc1 (configuration not stated)	Nrf2 block 26µM
CCS(=O)(=O)c1c(Nc2cc(C)ccc2C)sc(C(=O)c2ccccc2)c1N	Nrf2 block 23.1µM, TGFb inhibitor inconclusive
COC(=O)Cn1cc(/C=C/c2cc[n+](C)cc2)c2ccccc21	A549 tox inconclusive
COc1cccc(NC(=S)N(CCC(C)C)C2CCN(C(C)=O)CC2)c1	none
Cc1ccc(NC(=O)Nc2ccc3c(c2)CCC3)cc1	none
CC1=NNC(=O)/C1=C\c1cn(-c2ccccc2)nc1-c1ccc(F)cc1	Nrf2 block inconclusive, TGFb inhibitor 4µM, A549 tox inconclusive
O=C(Nc1nnc(C2CC2)s1)c1ccc(Cl)c(S(=O)(=O)N2CCc3ccccc3C2)c1	Nrf2 block 23.1µM, TGFb inhibitor inconclusive
COc1cc(C)nc(N(Cc2ccccc2)S(=O)(=O)c2ccc(C)cc2)n1	Nrf2 block inconclusive, TGFb inhibitor inconclusive
Cc1ccc(Cl)cc1Nc1sc(C(=O)c2ccccc2)c(N)c1S(=O)(=O)c1ccccc1	Nrf2 block inconclusive
Cc1ccc(NS(=O)(=O)c2c(C)nc3sc(C)c(C)n3c2=O)cc1F	Nrf2 block 21µM, TGFb inhibitor inconclusive
Cc1ccc(C(=O)N2CCC(C(=O)c3ccc(F)cc3)CC2)cc1	Nrf2 block inconclusive
C#CC(C)(C)NS(=O)(=O)c1cc(-c2nnc(Nc3ccc(C)cc3)c3ccccc23)ccc1C	Nrf2 block inconclusive, TGFb inhibitor 13µM, A549 tox inconclusive
CCOc1ccccc1N1CCN(C2=C(NS(=O)(=O)c3cccs3)C(=O)c3ccccc3C2=O)CC1	Nrf2 block inconclusive, TGFb inhibitor 18µM, A549 tox inconclusive
COc1ccc2cc(C(C)C(=O)Nc3cccc(S(=O)(=O)N(C)C)c3)ccc2c1 (configuration not stated)	Nrf2 block 16.4µM, TGFb inhibitor inconclusive
COc1ccc2[nH]c(C(=O)N/N=C/c3ccc(O)cc3O)cc2c1	Nrf2 block 2.3µM
Oc1ccc(C[C@H]2CN([C@@H](Cc3ccccc3)CN3CCCC3CN3C(=S)NC[C@@H]3Cc3ccccc3)C(=S)N2CC2CCCCC2)cc1 (some centres not stated)	none (no result: Nrf2 block, TGFb inhibitor, A549 tox, HepG2 tox)
O=C(c1cc(C(=O)c2ccco2)cc(C(=O)c2ccco2)c1)c1ccco1	none
Cc1occc1C(=O)O/N=C(\N)c1ccc(Cl)cc1	Nrf2 activator 6.31µM, Nrf2 block inconclusive
COc1c(Cl)cc(Cl)cc1/C=C/C(=O)c1ccc(NC(=O)c2cccs2)cc1	Nrf2 activator inconclusive, Nrf2 block inconclusive, TGFb inhibitor inconclusive, A549 tox inconclusive
CCOc1ccc(CCNC(=O)CN2C(=O)COc3ccc(S(=O)(=O)N(CC)CC)cc32)cc1	Nrf2 block 23µM, TGFb inhibitor inconclusive
Cc1cc(NC(=O)CSc2nc3c(C)c(C)ccc3cc2C)no1	none
CCCN1C(=O)c2[nH]nc(-c3ccc(OC)cc3)c2C1c1ccccn1 (configuration not stated)	none
C=CCN(CC=C)Cc1cc(=O)oc2ccccc12	none (no result: Nrf2 block, A549 tox)
COc1ccc(OCc2cc(=O)c3ccc4c(c3o2)C=CC(C)(C)O4)cc1OC	Nrf2 block inconclusive, TGFb inhibitor inconclusive
CN1CCN(CCCNC(=O)c2ccc(/C=C3\Oc4ccccc4N(Cc4ccccc4F)C3=O)cc2)CC1	TGFb inhibitor 17.8µM
Cc1cc(=O)[nH]c2cc(O)ccc12	none
O=c1[nH]c(C(F)(F)F)nc2ccccc12	none
CC(C)=CCc1cc([C@@H]2CC(=O)c3ccc(O)c(CC=C(C)C)c3O2)ccc1O	TGFb inhibitor 13µM
CC[n+]1c(/C=C2\C=C(C)CC(C)(C)C2)sc2ccccc21	Nrf2 activator inconclusive, Nrf2 block 16µM, TGFb inhibitor 10µM
COCCCNc1oc(-c2ccc(COc3ccc(Cl)cc3)o2)nc1C#N	Nrf2 block 23µM, TGFb inhibitor inconclusive
CCc1nnc(SCC(=O)N(CC)c2ccccc2)c2cc3oc(C)cc3n12	Nrf2 activator 5.6µM, TGFb inhibitor inconclusive
Cc1sc(NC(=O)c2ccco2)c(C(c2cccnc2)N2CCN(c3ccc(F)cc3)CC2)c1C (configuration not stated)	Nrf2 block 15µM
COc1ccccc1CNS(=O)(=O)c1cc(C(=O)Nc2cccc(C(F)(F)F)c2)ccc1F	TGFb inhibitor 11.2µM, A549 tox inconclusive (no result: Nrf2 block)
Cc1cc(N2CCN(S(=O)(=O)c3ccccc3)CC2)c2ccccc2n1	Nrf2 block 21µM, TGFb inhibitor inconclusive
